In ChEMBL document CHEMBL4513141, “CO-ADD screening of NIH (USA) - Clinical Collection” (2021):
Entries with a potency or affinity are not part of this list.

Tested on: Staphylococcus aureus
Settings: Concentration 20 uM; ASSAY_TEST Inhibition of Bacterial Growth; detection method Absorption (OD600); MEDIA CAMHB; plate type 384well; NBS; CORNING #3640; time 18 hr

| SMILES | Inhibition [%] |
| --- | --- |
| CCOC(=O)c1ccc(OC(=O)CCCCCN=C(N)N)cc1.CS(=O)(=O)O | 11.22 |
| COc1cc(OC)c(C(=O)CCCN2CCCC2)c(OC)c1.Cl | 14.97 |
| COC(=O)C1=C(C)NC(C)=C(C(=O)OCC(C)C)C1c1ccccc1[N+](=O)[O-] (stereo not drawn) [NISOLDIPINE] | 10.19 |
| O=C(CCCN1CC=C(n2c(=O)[nH]c3ccccc32)CC1)c1ccc(F)cc1 [DROPERIDOL] | 14.29 |
| COc1cc(C(=O)NS(=O)(=O)c2ccccc2C)ccc1Cc1cn(C)c2ccc(NC(=O)OC3CCCC3)cc12 [ZAFIRLUKAST] | 36.84 |

Tested on: Escherichia coli
Settings: Concentration 20 uM; ASSAY_TEST Inhibition of Bacterial Growth; detection method Absorption (OD600); MEDIA CAMHB; plate type 384well; NBS; CORNING #3640; time 18 hr

| SMILES | Inhibition [%] |
| --- | --- |
| CNC(=C[N+](=O)[O-])NCCSCc1csc(CN(C)C)n1 [NIZATIDINE] | 4.27 |
| CC(=O)NS(=O)(=O)c1ccc(N)cc1 [SULFACETAMIDE] | 1.92 |
| CCOC(=O)[C@H](CCc1ccccc1)N[C@@H](C)C(=O)N1Cc2ccccc2C[C@H]1C(=O)O.Cl [QUINAPRIL HYDROCHLORIDE] | 4.26 |
| O=S(=O)([O-])CCS.[Na+] [MESNA] | -2.71 |
| CCC[C@@H]1C[C@@H](C(=O)N[C@@H]([C@H]2O[C@H](SC)[C@H](O)[C@@H](O)[C@H]2O)[C@@H](C)O)N(C)C1.Cl.O [LINCOMYCIN HYDROCHLORIDE] | 6.86 |
| COC(=O)[C@H](c1ccccc1Cl)N1CCc2sccc2C1 [CLOPIDOGREL] | -0.51 |
| Cl.Nc1c2c(nc3ccccc13)CCCC2 [TACRINE HYDROCHLORIDE] | 0.14 |
| Cc1cccc(C)c1NC(=O)C(C)N (stereo not drawn) [TOCAINIDE] | 3.98 |
| CC(C)(C)NC(=O)[C@@H]1CN(Cc2cccnc2)CCN1C[C@@H](O)C[C@@H](Cc1ccccc1)C(=O)N[C@H]1c2ccccc2C[C@H]1O.O=S(=O)(O)O [INDINAVIR SULFATE] | 5.22 |
| C#C[C@]1(O)CC[C@H]2[C@@H]3CCc4cc(O)ccc4[C@H]3CC[C@@]21C [ETHINYL ESTRADIOL] | 3.7 |
| CC1(C)C[C@@H]1C(=O)N/C(=C\CCCCSC[C@H](N)C(=O)O)C(=O)[O-].[Na+] [CILASTATIN SODIUM] | -0.62 |
| Cc1cn([C@H]2C=C[C@@H](CO)O2)c(=O)[nH]c1=O [STAVUDINE] | 4.38 |
| Cc1cnc(NC(=O)C2=C(O)c3ccccc3S(=O)(=O)N2C)s1 [MELOXICAM] | 7.37 |
| CC12CC3CC(C)(C1)CC(N)(C3)C2.Cl [MEMANTINE HYDROCHLORIDE] | 5.88 |
| CC=CC(=O)N(CC)c1ccccc1C | 0.72 |
| COc1ccccc1OCCNCC(O)COc1cccc2[nH]c3ccccc3c12 (stereo not drawn) [CARVEDILOL] | 6.44 |
| CC(CN1c2ccccc2Sc2ccccc21)N(C)C.Cl (stereo not drawn) [PROMETHAZINE HYDROCHLORIDE] | 1.25 |
| Nc1ccc(O)c(C(=O)O)c1 [MESALAMINE] | 3.21 |
| Oc1ccc(/C=C/c2cc(O)cc(O)c2)cc1 [RESVERATROL] | 1.45 |

| SMILES | Inhibition [%] |
| --- | --- |
| C[C@]12C=CC(=O)C=C1CC[C@@H]1[C@@H]2[C@@H](O)C[C@@]2(C)[C@H]1CC[C@]2(O)C(=O)CO [PREDNISOLONE] | 7.41 |
| CNNCc1ccc(C(=O)NC(C)C)cc1.Cl [PROCARBAZINE HYDROCHLORIDE] | -2.72 |
| CCc1ccc(CCOc2ccc(CC3SC(=O)NC3=O)cc2)nc1.Cl (stereo not drawn) [PIOGLITAZONE HYDROCHLORIDE] | -0.97 |
| Cc1nc2n(c(=O)c1CCN1CCC(c3noc4cc(F)ccc34)CC1)CCCC2 [RISPERIDONE] | 2.58 |
| Cc1ccc(N(CC2=NCCN2)c2cccc(O)c2)cc1 [PHENTOLAMINE] | -2.29 |
| CC1CC2C3CCC4=CC(=O)C=CC4(C)[C@@]3(Cl)C(O)CC2(C)C1(O)C(=O)CO (stereo partly drawn) | 5.77 |
| CCN(CC)CCNC(=O)c1ccc(N)cc1.Cl [PROCAINAMIDE HYDROCHLORIDE] | -0.2 |
| CSc1nc2cc(Cl)c(Oc3cccc(Cl)c3Cl)cc2[nH]1 [TRICLABENDAZOLE] | -5.3 |
| CN(C)CCCN1c2ccccc2Sc2ccc(Cl)cc21.Cl [CHLORPROMAZINE HYDROCHLORIDE] | 2.59 |
| CCc1cccc2c3c([nH]c12)C(CC)(CC(=O)O)OCC3 (stereo not drawn) [ETODOLAC] | -6.35 |
| C[C@@H](O)[C@H]1C(=O)N2C(C(=O)O)=C(S[C@@H]3CN[C@H](C(=O)N(C)C)C3)[C@H](C)[C@H]12 [MEROPENEM] | 7.87 |
| Cc1cccc(C)c1OCC(C)N.Cl (stereo not drawn) [MEXILETINE HYDROCHLORIDE] | 3.59 |
| CC(CCc1ccccc1)NCC(O)c1ccc(O)c(C(N)=O)c1.Cl (stereo not drawn) [LABETALOL HYDROCHLORIDE] | 1.62 |
| Cc1ccsc1C(=CCCN1CCC[C@@H](C(=O)O)C1)c1sccc1C.Cl [TIAGABINE HYDROCHLORIDE] | -1.1 |
| CCOC(=O)c1ccc(OC(=O)CCCCCN=C(N)N)cc1.CS(=O)(=O)O | -0.78 |
| COc1cc(OC)c(C(=O)CCCN2CCCC2)c(OC)c1.Cl | 2.85 |
| COC(=O)C1=C(C)NC(C)=C(C(=O)OCC(C)C)C1c1ccccc1[N+](=O)[O-] (stereo not drawn) [NISOLDIPINE] | 14.24 |
| O=C(CCCN1CC=C(n2c(=O)[nH]c3ccccc32)CC1)c1ccc(F)cc1 [DROPERIDOL] | -7.37 |
| COc1cc(C(=O)NS(=O)(=O)c2ccccc2C)ccc1Cc1cn(C)c2ccc(NC(=O)OC3CCCC3)cc12 [ZAFIRLUKAST] | 4.93 |
